From PubChem BioAssay come the findings set out here.

SMILES strings stand for the structures. Calls of active or inactive are those of the source.

A short description of experiment [1]: small molecules captured by biotinylated probe aFSTL3 – biochemical, small-molecule microarray, fluorescence 635/667, stem cell growth factor project, primary screen (AID 1064).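 Further: measures binding of the biotinylated anti-FSTL3 antibody to printed compounds.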 The note with it: higher = more signal.
A short description of experiment [2]: binders from COS7 lysate, DM2A8 probe, primary screen, torsin A project, cell lysate, small-molecule microarray, fluorescence 635/667 (AID 1065). To be noted: higher = more signal, COS7 lysate expressing mutant human TOR1A.
A short description of experiment [3]: small molecules captured by biotinylated probe aFGF2 – biochemical, small-molecule microarray, fluorescence 635/667, stem cell growth factor project, primary screen (AID 1067).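 Further: measures binding of biotinylated aFGF2 protein to printed compounds on slides; z-score merges feature fluorescence and signal-to-noise across triplicate slides.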 To be noted: higher = more signal.
A short description of experiment [4]: small molecules captured by biotinylated probe aFGF10 – biochemical, small-molecule microarray, fluorescence 635/667, stem cell growth factor project, primary screen (AID 1071).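 Further: score merges 667 nm spot intensity and signal to noise from triplicate slides.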 The note with it: higher = more signal.
In experiment [5] the target is Neurogenic locus notch homolog protein 2 (Homo sapiens) (UniProt Q04721). Description: small molecules binding Notch2 protein – biochemical, small-molecule microarray, 635 nm fluorescence, stem cell growth factors, primary screen (AID 1073). To be noted: higher = more signal.
Chain of Neurogenic locus notch homolog protein 2 (Homo sapiens) (Q04721 whole entry, looked up, canonical isoform): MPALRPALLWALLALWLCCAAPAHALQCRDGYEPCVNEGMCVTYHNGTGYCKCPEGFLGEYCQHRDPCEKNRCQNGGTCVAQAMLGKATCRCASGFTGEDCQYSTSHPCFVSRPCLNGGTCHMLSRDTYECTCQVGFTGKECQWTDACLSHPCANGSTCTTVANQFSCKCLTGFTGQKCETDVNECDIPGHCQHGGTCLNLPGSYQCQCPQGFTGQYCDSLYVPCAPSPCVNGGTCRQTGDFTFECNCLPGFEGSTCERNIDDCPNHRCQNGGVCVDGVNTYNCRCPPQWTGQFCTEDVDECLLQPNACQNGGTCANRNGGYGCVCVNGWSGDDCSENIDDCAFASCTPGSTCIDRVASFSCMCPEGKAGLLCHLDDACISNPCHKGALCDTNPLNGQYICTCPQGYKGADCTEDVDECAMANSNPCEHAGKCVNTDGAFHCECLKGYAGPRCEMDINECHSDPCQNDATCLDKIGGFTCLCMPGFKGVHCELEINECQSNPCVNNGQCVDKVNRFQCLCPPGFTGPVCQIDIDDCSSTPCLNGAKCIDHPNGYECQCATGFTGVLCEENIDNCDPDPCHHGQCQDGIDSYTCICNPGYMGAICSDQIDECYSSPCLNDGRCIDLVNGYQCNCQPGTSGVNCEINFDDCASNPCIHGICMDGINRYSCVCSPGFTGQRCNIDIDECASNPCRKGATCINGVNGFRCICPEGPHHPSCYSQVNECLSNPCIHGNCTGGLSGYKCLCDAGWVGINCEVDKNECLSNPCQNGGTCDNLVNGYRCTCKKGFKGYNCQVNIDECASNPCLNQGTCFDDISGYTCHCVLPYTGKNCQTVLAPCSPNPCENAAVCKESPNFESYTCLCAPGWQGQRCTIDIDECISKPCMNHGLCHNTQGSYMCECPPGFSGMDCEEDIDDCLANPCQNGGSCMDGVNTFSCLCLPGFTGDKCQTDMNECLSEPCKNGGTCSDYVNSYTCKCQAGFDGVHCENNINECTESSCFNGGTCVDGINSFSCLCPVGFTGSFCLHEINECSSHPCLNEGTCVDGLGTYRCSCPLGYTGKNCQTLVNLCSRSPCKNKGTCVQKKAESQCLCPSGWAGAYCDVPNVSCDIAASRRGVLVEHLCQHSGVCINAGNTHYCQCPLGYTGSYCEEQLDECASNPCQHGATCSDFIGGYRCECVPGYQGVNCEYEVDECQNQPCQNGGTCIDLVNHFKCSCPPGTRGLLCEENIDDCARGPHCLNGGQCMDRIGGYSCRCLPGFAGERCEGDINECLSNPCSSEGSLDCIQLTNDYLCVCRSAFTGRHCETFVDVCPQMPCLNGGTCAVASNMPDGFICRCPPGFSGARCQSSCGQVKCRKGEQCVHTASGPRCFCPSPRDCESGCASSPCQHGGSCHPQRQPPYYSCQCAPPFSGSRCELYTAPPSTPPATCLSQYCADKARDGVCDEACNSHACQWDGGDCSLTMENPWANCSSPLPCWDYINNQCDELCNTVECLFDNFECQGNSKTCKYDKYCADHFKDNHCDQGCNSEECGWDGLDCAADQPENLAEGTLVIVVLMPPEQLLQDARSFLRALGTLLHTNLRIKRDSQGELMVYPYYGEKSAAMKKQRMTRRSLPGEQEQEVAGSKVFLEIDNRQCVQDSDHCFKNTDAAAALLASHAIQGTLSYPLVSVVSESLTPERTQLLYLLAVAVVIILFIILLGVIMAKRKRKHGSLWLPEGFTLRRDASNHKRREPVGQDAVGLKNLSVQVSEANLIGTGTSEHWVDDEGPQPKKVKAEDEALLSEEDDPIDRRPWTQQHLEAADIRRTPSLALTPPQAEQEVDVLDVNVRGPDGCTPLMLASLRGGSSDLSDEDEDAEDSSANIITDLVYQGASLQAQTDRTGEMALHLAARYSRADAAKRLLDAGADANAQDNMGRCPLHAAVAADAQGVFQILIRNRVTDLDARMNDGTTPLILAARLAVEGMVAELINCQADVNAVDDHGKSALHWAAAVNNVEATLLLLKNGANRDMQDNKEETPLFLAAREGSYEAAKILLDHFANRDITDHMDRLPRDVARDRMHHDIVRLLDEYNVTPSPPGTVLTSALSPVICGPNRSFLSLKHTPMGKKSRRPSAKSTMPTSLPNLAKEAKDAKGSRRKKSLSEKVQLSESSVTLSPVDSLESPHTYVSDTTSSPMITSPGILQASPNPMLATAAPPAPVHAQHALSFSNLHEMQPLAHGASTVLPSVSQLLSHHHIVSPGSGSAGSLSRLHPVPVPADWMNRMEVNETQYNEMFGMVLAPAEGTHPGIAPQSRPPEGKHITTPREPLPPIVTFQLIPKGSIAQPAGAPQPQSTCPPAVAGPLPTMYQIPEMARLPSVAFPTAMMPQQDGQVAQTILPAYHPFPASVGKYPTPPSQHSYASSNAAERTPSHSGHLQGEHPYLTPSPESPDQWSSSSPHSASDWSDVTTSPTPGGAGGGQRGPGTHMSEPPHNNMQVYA
The target of experiment [6] is Pro-neuregulin-1, membrane-bound isoform (Homo sapiens) (UniProt Q02297). Description: small molecules binding neuregulin-1 protein – biochemical, small-molecule microarray, fluorescence 635/667, psychiatric disease protein project, primary screen (AID 1075).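 Further: score combines 667 nm spot fluorescence with signal to noise.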 To be noted: NRG1 binding, 635 nm fluorescence, higher = more signal.
Chain of Pro-neuregulin-1, membrane-bound isoform (Homo sapiens) (Q02297 whole entry, looked up, the tested form may be a part, canonical isoform): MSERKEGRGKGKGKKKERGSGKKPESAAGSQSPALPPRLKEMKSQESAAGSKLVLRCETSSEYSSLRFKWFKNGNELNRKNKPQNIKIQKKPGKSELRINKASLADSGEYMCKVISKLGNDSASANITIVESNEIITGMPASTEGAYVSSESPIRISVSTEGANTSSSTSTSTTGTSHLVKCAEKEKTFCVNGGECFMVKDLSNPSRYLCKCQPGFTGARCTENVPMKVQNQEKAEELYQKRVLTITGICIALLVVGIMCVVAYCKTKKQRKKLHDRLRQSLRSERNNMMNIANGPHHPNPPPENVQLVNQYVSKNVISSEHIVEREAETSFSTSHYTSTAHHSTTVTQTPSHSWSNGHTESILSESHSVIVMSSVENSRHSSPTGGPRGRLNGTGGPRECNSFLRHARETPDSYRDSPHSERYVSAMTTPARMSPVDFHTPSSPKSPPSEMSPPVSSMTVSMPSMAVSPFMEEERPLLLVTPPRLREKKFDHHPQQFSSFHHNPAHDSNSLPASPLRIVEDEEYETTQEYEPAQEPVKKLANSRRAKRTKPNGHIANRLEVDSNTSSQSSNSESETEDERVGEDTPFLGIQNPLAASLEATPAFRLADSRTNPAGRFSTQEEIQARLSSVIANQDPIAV
For experiment [7], the system named is Neuregulin-1 EGF-like domain. Kind of experiment: small molecules binding NRG1 EGF domain – biochemical, small-molecule microarray, 635 nm fluorescence, primary screen (AID 1081).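 Further: binding of the protein to compounds printed on small-molecule microarray slides.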 To be noted: higher = more signal.
The nature of experiment [8]: FRG1 expression reporter modulators in myotubes – cell-based, C2C12 myotubes, firefly/Renilla luciferase, luminescence, FRG1 inhibition for FSHD, primary screen (AID 1084). To be noted: FRG1 promoter luciferase, higher = more signal, called active from +8 up or from −8 down.
Experiment [9] in a line: small molecules captured by biotinylated probe aFST – biochemical, small-molecule microarray, fluorescence 635/667, stem cell growth factor project, primary screen (AID 1086).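 Further: score merges 667 nm fluorescence with signal-to-noise of each printed compound spot.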 To be noted: higher = more signal.
Experiment [10] in a line: binders of probe aHhip on microarray, primary screen, stem cell growth factor project, biochemical, small-molecule microarray, fluorescence 635/667 (AID 1087).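 Further: score merges spot fluorescence at 667nm with spot signal to noise ratio.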 The note with it: higher = more signal.

As for `CCOC(=O)CCN1C(=O)[C@H]2[C@H]3[C@H](O)[C@H](O)CC(=NNC(=O)OCC)[C@H]3CC[C@H]2C1=O`, the composite z-score in experiment [1] is -0.264; in [2], 0.345; in [3], -0.162; in experiment [4], -0.188; in experiment [5], -0.752; in [6] it was 0.189. The values for the composite z-score in experiment [7], in experiment [9] and in experiment [10] were 0.54, 0.0166 and -0.0237, respectively. In addition, in experiment [8], the z-score was 0.115 (inactive).
Consider `CCO[C@H](c1cc(OC)cc([N+](=O)[O-])c1OC)[C@H](C)[C@@H](OC)[C@H](C)C=CCC(=O)OC`, for which the composite z-score was 0.0456 in experiment [1]; 0.32 in experiment [2]; -0.0241 in experiment [3]; -0.105 in experiment [4]; 0.174 in [5]; 0.339 in experiment [6]. Further, the composite z-score in experiment [7] is 0.66; in [9] it was 0.414; in experiment [10], -0.317. Also, the z-score in [8] is -0.0602 (inactive).
On to `COC(=O)CC=C[C@@H](C)[C@@H](C=NOC[C@@H](O)[C@H]1O[C@@H]2OC(C)(C)O[C@@H]2[C@H]1O)OC`, for which the composite z-score was 0.354 in [1]; 0.937 in experiment [2]; -0.0996 in experiment [3]; 0.197 in [4]; 0.427 in experiment [5]; -0.0348 in [6]. Also, the composite z-score was 0.205 in [7], -0.456 in experiment [9] and 0.221 in experiment [10]. The z-score in experiment [8] is 0.195 (inactive).
As for `CCOC(=O)[C@H](CC(C)C)NC(=O)CCC1CC(OC(=O)NCc2ccc3c(c2)OCO3)CC2(CCCC(COC(=O)NCCc3ccccc3OC)O2)O1` (stereo not given in full), the composite z-score in experiment [1] is -0.693; in experiment [2] it was 0.309; in experiment [3] it was -0.085; in experiment [4], 0.554; in experiment [5], 1.26; in [6], 0.53. The composite z-score in experiment [7] is 0.978; in experiment [9], 0.14; in experiment [10] it was -0.15. Moreover, the z-score in experiment [8] was 1.01 (inactive).
For `CON=C(C)CCN1CCCc2nc(C)c(C)cc21`, the composite z-score was -0.411 in experiment [1]; -0.205 in experiment [2]; -0.0266 in experiment [3]; 0.28 in experiment [4]; 0.512 in experiment [5]; 0.397 in experiment [6]. Moreover, the composite z-score in [7] was 0.908; in experiment [9], 0.192; in experiment [10], 0.12. Moreover, in experiment [8], the z-score is 0.885 (inactive).
Consider `CC(C)=CCCC(C)=CCON=C1C[C@@H](O)[C@@H](O)[C@@H]2[C@@H]3C(=O)N([C@@H](C)c4ccccc4)C(=O)[C@@H]3CC[C@@H]12`, for which the composite z-score is -0.465 in experiment [1]; -0.0543 in experiment [2]; -0.0493 in experiment [3]; 0.374 in [4]; 0.449 in experiment [5]; 0.137 in experiment [6]. Besides, the results for the composite z-score in experiment [7], in experiment [9] and in experiment [10] were 0.661, 0.11 and -0.249, respectively. Further, in experiment [8], the z-score was -0.366 (inactive).
For the compound `COC(=O)CC=C[C@@H](C)[C@@H](C=NOC(C)CN1CCCCc2nc(C)c(C)cc21)NS(=O)(=O)c1ccc(C)cc1` (stereo not given in full), the composite z-score was 0.061 in experiment [1]; 0.751 in experiment [2]; -0.0422 in experiment [3]; 0.471 in experiment [4]; 0.318 in [5]; -0.279 in experiment [6]. Besides, the results for the composite z-score in [7], in experiment [9] and in experiment [10] were -0.776, 0.38 and 0.0735, respectively. The z-score in experiment [8] was 0.511 (inactive).
Take `CON=C(C)CCN1CCCCc2nc(C)c(C)cc21`: the composite z-score in experiment [1] was determined as 0.367; in [2], 1.01; in experiment [3], 0.0121; in [4], 0.241; in experiment [5] it was 0.133; in experiment [6], 0.525. Also, the composite z-score in [7] was 0.93; in experiment [9], 0.437; in [10] it was -0.0296. The z-score in [8] was 0.997 (inactive).
In the case of `CCN1C(=O)[C@H]2[C@H]3[C@H](O)[C@H](O)CC(=NOC(C)CN4CCCc5nc(C)c(C)cc54)[C@@H]3CC[C@H]2C1=O` (stereo not given in full), the composite z-score in experiment [1] is -0.342; in experiment [2], 0.564; in experiment [3], -0.0468; in experiment [4], 0.49; in experiment [5] it was 0.724; in [6], -0.0318. Moreover, the results for the composite z-score in experiment [7], in [9] and in experiment [10] were 0.963, 0.372 and 0.0596, respectively. Moreover, the z-score in experiment [8] was -0.266 (inactive).
As for `CC(=O)OC[C@H]1O[C@H](CC=NO[C@@H](C)c2cn([C@H](CO)Cc3ccccc3)nn2)C=C[C@@H]1OC(C)=O`, the composite z-score in [1] is -0.513; in [2], 0.386; in [3], -0.104; in experiment [4] it was 0.649; in [5], 0.804; in [6], 1.24. In addition, the results for the composite z-score in [7], in [9] and in experiment [10] were 0.732, 0.275 and 0.225, respectively. For the same compound, the z-score in [8] was 0.386 (inactive).
For `CCOC(=O)[C@H](CC(C)C)NC(=O)CCC1CC(OC(=O)NCCc2ccc(F)cc2)CC2(CCCC(COC(=O)NCc3cccc4ccccc34)O2)O1` (stereo not given in full), the composite z-score in experiment [1] was -0.249; in experiment [2], 0.685; in experiment [3], -0.195; in experiment [4], 0.162; in experiment [5], 0.401; in [6], 0.0303. Further, the values for the composite z-score in experiment [7], in experiment [9] and in [10] were 0.76, 0.748 and -0.134, respectively. Besides, in experiment [8], the z-score was 1.95 (inactive).
Take `CC(CCN1CCCc2nc(C)c(C)cc21)=NOC[C@@H](C)[C@H](OCc1ccccc1)C(C)C`: the composite z-score in experiment [1] was -0.247; in [2], -0.325; in [3], -0.15; in experiment [4], -0.0055; in experiment [5] it was -0.766; in experiment [6], -0.162. Further, the composite z-score in [7] is -0.995; in experiment [9] it was -0.342; in experiment [10] it was 0.236. Moreover, in [8], the z-score is -0.14 (inactive).
As for `CC(C)=CCCC(C)=CCON=C1C[C@@H](O)[C@@H](O)[C@@H]2[C@@H]3C(=O)N(c4cccc(Oc5ccccc5)c4)C(=O)[C@@H]3CC[C@H]12`, the composite z-score in experiment [1] was -0.304; in experiment [2], -0.0323; in [3], -0.0296; in experiment [4], 0.0259; in experiment [5], 0.206; in experiment [6] it was 0.691. Also, the results for the composite z-score in experiment [7], in experiment [9] and in experiment [10] were 0.877, 0.305 and 0.06, respectively. The z-score in experiment [8] is 0.122 (inactive).
Turning to `Cc1ccc(S(=O)(=O)N[C@@H]2COC(=O)CC=C[C@@H](C)[C@H](NS(=O)(=O)c3ccc(C)cc3)COC(=O)[C@H](C)NC(=O)CC=C[C@H]2C)cc1`, the composite z-score in [1] is 0.166; in experiment [2] it was 0.264; in experiment [3], -0.11; in experiment [4], -0.0539; in experiment [5], -1.12; in [6], -0.921. Besides, the results for the composite z-score in experiment [7], in experiment [9] and in [10] were -0.744, -0.18 and -0.216, respectively. The z-score in experiment [8] was -0.138 (inactive).
Regarding `CC(C)[C@@H](OCc1ccccc1)[C@H](C)C=NOC[C@@H](O)[C@H]1O[C@@H]2OC(C)(C)O[C@@H]2[C@H]1O`, the composite z-score in experiment [1] was -0.365; in experiment [2] it was 0.116; in experiment [3] it was -0.198; in [4], 0.492; in [5], 0.25; in [6] it was 0.125. Further, the composite z-score in experiment [7] is 0.361; in experiment [9] it was 0.307; in experiment [10] it was -0.0645. For the same compound, the z-score in experiment [8] is 0.417 (inactive).
As to `CCOC(=O)CCN1C(=O)[C@H]2[C@H]3[C@H](O)[C@H](O)CC(=NOCC=C(C)CCC=C(C)C)[C@@H]3CC[C@H]2C1=O`, the composite z-score is 0.149 in experiment [1]; 1.13 in [2]; -0.133 in experiment [3]; 0.84 in experiment [4]; 0.845 in experiment [5]; 0.258 in experiment [6]. The composite z-score came to 0.658 in experiment [7], 0.42 in experiment [9] and 0.0515 in experiment [10]. The z-score in [8] was -0.594 (inactive).
